Results taken from PubChem BioAssay (NCI).
The panel holds about 79,000 compounds, 15% with a hit somewhere; the sample as a whole holds those more often. Calls of active or inactive are those of the source. Rule as the data show it: active = growth inhibition above about 70%; inactive = the rest.

Key:
[1] = NCI Yeast Anticancer Drug Screen. Data for the mec2-1 strain (AID 157); conditions: S. cerevisiae mec2-1 strain, stronger effect = higher value
How it was run: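 Each compound was tested on mec2-1 yeast, a strain altered in DNA damage repair or cell cycle control. Growth inhibition is reported relative to vehicle.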

[2] = NCI Yeast Anticancer Drug Screen. Data for the rad14 strain (AID 159);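 also: 0% = growth of vehicle-treated control cultures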; conditions: S. cerevisiae rad14 strain growth inhibition, stronger effect = higher value
How it was run: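 Compound-treated yeast with a defined DNA-repair lesion; growth inhibition normalised to vehicle-treated cultures.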

[3] = NCI Yeast Anticancer Drug Screen. Data for the sgs1 mgt1 strain (AID 161);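 also: 0% = growth of cultures given vehicle only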; conditions: S. cerevisiae sgs1 mgt1 strain, stronger effect = higher value
How it was run: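 Test agents were incubated with a DNA-repair-mutant yeast strain. Growth was then read and compared against vehicle-treated controls.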

[4] = NCI Yeast Anticancer Drug Screen. Data for the CLN2oe strain (AID 163);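 also: 0% = growth of vehicle-only control cultures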; conditions: S. cerevisiae CLN2oe strain, stronger effect = higher value
How it was run: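 First, the altered yeast strain was treated with each compound; second, its growth was measured; finally, inhibition was derived by comparison with vehicle controls.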

[5] = NCI Yeast Anticancer Drug Screen. Data for the cln2 rad14 strain (AID 165);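 also: 0% = growth equal to vehicle treated cultures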; conditions: S. cerevisiae cln2 rad14 strain, stronger effect = higher value
How it was run: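 Test compounds were added to cln2 rad14 yeast cultures; inhibition of growth was then determined by comparison with vehicle treatment.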

[6] = NCI Yeast Anticancer Drug Screen. Data for the bub3 strain (AID 167); conditions: S. cerevisiae bub3 mutant strain, stronger effect = higher value
How it was run: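 Growth of a checkpoint-deficient yeast mutant is measured after compound exposure. Values represent inhibition relative to vehicle.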

[7] = NCI Yeast Anticancer Drug Screen. Data for the wt2 strain (AID 169);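 also: 0% = growth of vehicle-treated yeast cultures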; conditions: S. cerevisiae wt2 strain growth inhibition, stronger effect = higher value
How it was run: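 The panel's yeast strains carry defined changes in DNA repair or cell cycle genes. Each strain is grown with compound, and growth loss is scored relative to vehicle.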

[8] = NCI Yeast Anticancer Drug Screen. Data for the mlh1 strain (AID 171);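 also: 0% = growth of vehicle-treated control cultures of the same strain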; conditions: S. cerevisiae mlh1 strain growth inhibition, stronger effect = higher value
How it was run: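 Inhibition values reflect reduced yeast growth in the presence of compound, referenced to vehicle controls, using a strain chosen for its alteration in DNA repair or cell cycle control.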

[9] = NCI Yeast Anticancer Drug Screen. Data for the sgs1 strain (AID 173);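 also: 0% = growth of vehicle-only control cultures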; conditions: S. cerevisiae sgs1 mutant, stronger effect = higher value
How it was run: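 Vehicle-treated cultures served as reference for growth inhibition of a yeast strain altered in DNA damage repair or cell cycle control after compound exposure.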

[10] = NCI Yeast Anticancer Drug Screen. Data for the mlh1 rad18 strain (AID 175); conditions: S. cerevisiae mlh1 rad18 strain growth inhibition, stronger effect = higher value
How it was run: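 Inhibition values reflect reduced growth of mutant yeast versus vehicle-treated controls following compound exposure; the mutations affect DNA damage repair.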

[11] = NCI Yeast Anticancer Drug Screen. Data for the rad18 strain (AID 177); conditions: S. cerevisiae rad18 mutant growth inhibition, stronger effect = higher value
How it was run: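 Steps: expose repair-mutant yeast to compound; measure growth; express as inhibition relative to vehicle control.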

[12] = NCI Yeast Anticancer Drug Screen. Data for the rad52 strain (AID 147);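 also: 0% = growth of vehicle-treated control cultures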; conditions: S. cerevisiae rad52 mutant growth inhibition, stronger effect = higher value
How it was run: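 Inhibition of yeast growth, referenced to vehicle controls, was the measured output for a strain with defective DNA damage repair.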

[13] = NCI Yeast Anticancer Drug Screen. Data for the wt1 strain (AID 149);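 also: 0% = growth of vehicle-treated wt1 cultures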; conditions: S. cerevisiae wt1 strain (SPY 50644) growth inhibition, stronger effect = higher value
How it was run: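 Readout: yeast growth inhibition, normalised to vehicle controls, in the wt1 strain exposed to test compounds.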

[14] = NCI Yeast Anticancer Drug Screen. Data for the rad50EPP+ strain (AID 151);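 also: 0% = growth of vehicle-treated control cultures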; conditions: S. cerevisiae rad50 mutant strain, stronger effect = higher value
How it was run: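 Genetically defined yeast (rad50EPP+, DNA damage repair alteration) is grown with compound, and inhibition of growth is expressed relative to vehicle-treated controls.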

[15] = NCI Yeast Anticancer Drug Screen. Data for the mgt1 strain (AID 153); conditions: S. cerevisiae mgt1 mutant growth inhibition, stronger effect = higher value
How it was run: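 In the mgt1 strain, test compounds were added and growth inhibition was determined relative to vehicle-treated controls.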

[16] = NCI Yeast Anticancer Drug Screen. Data for the rad50 strain (AID 155);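 also: 0% = growth of vehicle-only cultures of the same strain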; conditions: S. cerevisiae rad50 strain growth inhibition, stronger effect = higher value
How it was run: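 Compounds were tested on a yeast strain with an engineered DNA damage repair alteration; the reported value is growth inhibition normalised to vehicle treatment.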

[17] = at 5.0 µM (retest, dose inferred, filed as 0.5)
[18] = at 50.0 µM (retest, dose inferred, filed as 5.0)

Measured: growth inhibition

Cc1ccc(NC(=O)CCC(=O)C(C)C(=O)c2ccccc2)c(C)c1 (stereo unspecified)
inactive: [1]; at 100.0 µM -3% | [2]; at 1.2 µM 0% | [2]; at 3.7 µM 2% | [2]; at 11.0 µM 1% | [2]; at 33.0 µM 2% | [2]; at 100.0 µM 2% | [3]; [17] 5% | [3]; [18] 9% | [3]; at 50.0 µM 11.1% | [4]; at 1.2 µM -1% | [4]; at 3.7 µM 1% | [4]; at 11.0 µM 5% | [4]; at 33.0 µM 1% | [4]; at 100.0 µM 0% | [5]; [17] -3% | [5]; [18] 11% | [5]; at 50.0 µM -12.9% | [6]; at 1.2 µM -1% | [6]; at 3.7 µM -2% | [6]; [17] -15% | [6]; at 11.0 µM -2% | [6]; at 33.0 µM -5% | [6]; [18] -10% | [6]; at 50.0 µM 0.65% | [6]; at 100.0 µM -5% | [7]; at 1.2 µM -2% | [7]; at 3.7 µM -1% | [7]; at 11.0 µM -1% | [7]; at 33.0 µM -2% | [7]; at 100.0 µM -4% | [8]; at 1.2 µM -2% | [8]; at 3.7 µM -1% | [8]; at 11.0 µM -1% | [8]; at 33.0 µM -1% | [8]; at 100.0 µM 0% | [9]; at 1.2 µM 0% | [9]; at 3.7 µM -1% | [9]; at 11.0 µM -3% | [9]; at 33.0 µM -1% | [9]; at 100.0 µM -1% | [10]; [17] 6% | [10]; [18] 3% | [10]; at 50.0 µM 6.15% | [11]; at 1.2 µM -1% | [11]; at 3.7 µM -1% | [11]; at 11.0 µM -1% | [11]; at 33.0 µM -3% | [11]; at 100.0 µM -1%

CCCNC(=O)OCc1c(COC(=O)NCCC)c(-c2ccc(Cl)c(Cl)c2)n2c1CCC2
active: [2]; at 100.0 µM 73% | [5]; [18] 73% | [6]; [18] 90% | [11]; at 100.0 µM 78%
inactive: [12]; at 1.2 µM -3% | [12]; at 3.7 µM -7% | [12]; at 11.0 µM -5% | [12]; at 33.0 µM 29% | [12]; at 100.0 µM 58% | [13]; at 1.2 µM -25% | [13]; at 3.7 µM -38% | [13]; at 11.0 µM -35% | [13]; at 33.0 µM -34% | [13]; at 100.0 µM 4% | [14]; at 1.2 µM -4% | [14]; at 3.7 µM 0% | [14]; at 11.0 µM -6% | [14]; at 33.0 µM 8% | [14]; at 100.0 µM 5% | [15]; at 1.2 µM -48% | [15]; at 3.7 µM -35% | [15]; at 11.0 µM -30% | [15]; at 33.0 µM -7% | [15]; at 100.0 µM 50% | [16]; at 1.2 µM -39% | [16]; at 3.7 µM -43% | [16]; [17] 21% | [16]; at 11.0 µM -27% | [16]; at 33.0 µM 1% | [16]; [18] 42% | [16]; at 50.0 µM 61.9% | [16]; at 100.0 µM 50% | [2]; at 1.2 µM -28% | [2]; at 3.7 µM -3% | [2]; at 11.0 µM 0% | [2]; at 33.0 µM 54% | [3]; [17] 30% | [3]; [18] 67% | [3]; at 50.0 µM 50.7% | [4]; at 1.2 µM 0% | [4]; at 3.7 µM -16% | [4]; at 11.0 µM -15% | [4]; at 33.0 µM 4% | [4]; at 100.0 µM 20% | [5]; [17] 20% | [5]; at 50.0 µM 22.8% | [6]; at 1.2 µM -53% | [6]; at 3.7 µM -47% | [6]; [17] 60% | [6]; at 11.0 µM -24% | [6]; at 33.0 µM 6% | [6]; at 50.0 µM 46.2% | [6]; at 100.0 µM 48% | [7]; at 1.2 µM -36% | [7]; at 3.7 µM -16% | [7]; at 11.0 µM -27% | [7]; at 33.0 µM -21% | [7]; at 100.0 µM 44% | [8]; at 1.2 µM -9% | [8]; at 3.7 µM -9% | [8]; at 11.0 µM -19% | [8]; at 33.0 µM 26% | [8]; at 100.0 µM 57% | [9]; at 1.2 µM 0% | [9]; at 3.7 µM 4% | [9]; at 11.0 µM 11% | [9]; at 33.0 µM 40% | [9]; at 100.0 µM 62% | [10]; [17] 22% | [10]; [18] 62% | [10]; at 50.0 µM 56.4% | [11]; at 1.2 µM -35% | [11]; at 3.7 µM -29% | [11]; at 11.0 µM 2% | [11]; at 33.0 µM 62%

N#CCC(=O)N/N=C(\c1ccccc1)C(c1ccccc1)C1(O)C(=O)Nc2c(Cl)ccc(Cl)c21 (stereo unspecified)
inactive: [12]; at 1.2 µM 0% | [12]; at 3.7 µM 0% | [12]; at 11.0 µM 3% | [12]; at 33.0 µM 9% | [12]; at 100.0 µM 11% | [13]; at 1.2 µM 0% | [13]; at 3.7 µM 0% | [13]; at 11.0 µM 0% | [13]; at 33.0 µM -1% | [13]; at 100.0 µM -3% | [14]; at 1.2 µM 2% | [14]; at 3.7 µM 10% | [14]; at 11.0 µM 15% | [14]; at 33.0 µM 24% | [14]; at 100.0 µM 32% | [16]; at 1.2 µM 5% | [16]; at 3.7 µM 0% | [16]; [17] 7% | [16]; at 11.0 µM 8% | [16]; at 33.0 µM 15% | [16]; [18] 51% | [16]; at 50.0 µM 43.8% | [16]; at 100.0 µM 25% | [1]; at 1.2 µM 3% | [1]; at 3.7 µM 4% | [1]; [17] -11% | [1]; at 11.0 µM 4% | [1]; at 33.0 µM 6% | [1]; [18] 36% | [1]; at 50.0 µM 41% | [1]; at 100.0 µM 11% | [2]; at 1.2 µM 3% | [2]; at 3.7 µM 7% | [2]; at 11.0 µM 10% | [2]; at 33.0 µM 27% | [2]; at 100.0 µM 39% | [3]; [17] 4% | [3]; [18] 39% | [3]; at 50.0 µM 51.8% | [5]; [17] 9% | [5]; [18] 10% | [5]; at 50.0 µM 6.8% | [6]; at 1.2 µM 2% | [6]; at 3.7 µM 5% | [6]; [17] 8% | [6]; at 11.0 µM 11% | [6]; at 33.0 µM 15% | [6]; [18] 30% | [6]; at 50.0 µM 30.3% | [6]; at 100.0 µM 24% | [7]; at 1.2 µM 0% | [7]; at 3.7 µM 8% | [7]; at 11.0 µM -3% | [7]; at 33.0 µM -3% | [7]; at 100.0 µM 1% | [8]; at 1.2 µM 0% | [8]; at 3.7 µM -1% | [8]; at 11.0 µM -1% | [8]; at 33.0 µM 0% | [8]; at 100.0 µM 18% | [10]; [17] 6% | [10]; [18] -6% | [10]; at 50.0 µM 69.2% | [11]; at 1.2 µM 3% | [11]; at 3.7 µM 8% | [11]; at 11.0 µM 15% | [11]; at 33.0 µM 24% | [11]; at 100.0 µM 39%
